# Test results reported in PubChem BioAssay (Tox21).
# Unmarked numbers belong to inactive results. Results filed as inconclusive are left out. Where a call stands in place of a potency, no number is given. The source made the active and inactive calls. Unless noted, the call rests on the fitted dose curve; in most records, active means well fitted curve in the direction sought with a large enough effect in the repeat runs; inconclusive means weak or mixed curves; inactive means no such curve, though single readings can be large; an effect the other way counts as inactive or inconclusive.
# Key:
# [1] = qHTS assay to identify small molecule antagonists of the estrogen related receptor (ERR) signaling pathway from Tox21 library - cell viability counter screen (AID 1224834); further: nearly all actives have a fitted effect of over 30% in size
# Outline: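 CellTiter-Fluor fluorescence, read after 30 min at 37 C, measures viability of ERR cells. Cells plated at 2,000/well and incubated 6 h before pin-tool compound addition, then exposed 17.5 hours at 37 C.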
# [2] = molecular target: Luciferin 4-monooxygenase (Photinus pyralis) (UniProt P08659); test: qHTS assay to identify small molecule inhibitors of firefly luciferase (AID 1224835); further: nearly all actives have a fitted effect of over 25% in size
# Outline: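 Biochemical qHTS: compounds run as interplate titrations against purified firefly enzyme, with D-luciferin and ATP each at its KM concentration. Light output recorded by CCD imaging.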
# [3] = qHTS assay to identify small molecule agonists of the constitutive androstane receptor (CAR) signaling pathway - cell viability counter screen (AID 1224836); further: nearly all actives have a fitted effect of over 45% in size
# Outline: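 HepG2 cells stably carrying hCAR and a CYP2B6-2.2kb reporter; 15-concentration compounds plus PK11195 (final 0.75 uM), 23 hr at 37 C/5% CO2. Viability read by CellTiter-Fluor fluorescence.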
# [4] = qHTS assay to identify small molecule antagonists of the constitutive androstane receptor (CAR) signaling pathway - cell viability counter screen (AID 1224837); further: nearly all actives have a fitted effect of over 45% in size
# Outline: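 Cytotoxicity counter-screen: CellTiter-Fluor fluorescence after 23 h compound exposure (15-point qHTS) in double-stable HepG2-CYP2B6-hCAR cells, with 50 nM CITCO added.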
# [5] = qHTS assay to identify small molecule antagonists of the estrogen related receptor signaling pathway with the pleiotropic PPARgamma coactivator (PGC) from Tox21 10K library - cell viability counter screen (AID 1224840; active means well fitted cell-killing curve with a large enough effect in the repeat runs, not every such curve was filed as active; further: nearly all actives have a fitted effect of over 40% in size)
# Outline: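 Counter-screen for cytotoxicity: after 17.5 h compound exposure at 37 C, CellTiter-Fluor reagent added to PGC/ERR cells for 30 min and fluorescence read. Cells were seeded at 2,000 per well 6 h before dosing.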
# [6] = molecular target: Thyrotropin receptor (Homo sapiens) (UniProt P16473); test: qHTS assay to identify small molecule agonists of the thyroid stimulating hormone receptor (TSHR) signaling pathway (AID 1224843; calls by dose curve; further: nearly all actives have a fitted effect of over 45% in size; further: potency means the concentration at half of the fitted maximal effect)
# Outline: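 HEK293/TSHR, 800 cells/well; cpd 30 min RT; add cAMP-d2 + anti-cAMP-cryptate, 1 h RT; fluorescence read on plate reader. 15-pt titration, n=3.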
# [7] = qHTS assay to identify small molecule agonists of the hypoxia (HIF-1) signaling pathway - cell viability counter screen (AID 1224844; calls by dose curve; further: nearly all actives have a fitted effect of over 50% in size)
# Outline: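 Cytotoxicity measured by CellTiter-Glo ATP luminescence in the wells also read for beta-lactamase signal. Cells were HRE-bla ME-180 (2,000/well, 0.5% dialyzed FBS), exposed to compounds for 17 h at 37C.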
# [8] = qHTS assay to identify small molecule agonists of H2AX (AID 1224845; active means well fitted activation curve with a large enough effect in the signal ratio in the repeat runs, not every such curve was filed as active; the % refers to the signal ratio)
# Outline: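 Wild-type CHO-K1 cells, plated overnight, exposed 3hr at 37C to 15 concentrations (0.76% DMSO final). Lysed, then HTRF anti-pH2AX (S139) cryptate and anti-H2AX-d2 antibodies, 24 hr room temperature; 665/620 nm emission read.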
# [9] = qHTS assay to identify small molecule agonists of the hypoxia (HIF-1) signaling pathway (AID 1224846; active means well fitted activation curve with a large enough effect in the signal ratio in the repeat runs, not every such curve was filed as active; the % refers to the signal ratio)
# Outline: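 Compounds added to ME-180 cells carrying hypoxia-response-element beta-lactamase reporter (0.5% dialyzed FBS, 5 h preplating), 17 h at 37C; agonist activity detected by CCF4-AM B/G FRET read-out.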
# [10] = qHTS assay to identify small molecule agonists of H2AX - cell viability counter screen (AID 1224847; calls by dose curve; further: top concentration of the series differs between compounds; nearly all actives have a fitted effect of over 30% in size)
# Outline: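 CHO-K1 cells plated overnight at 37C, then exposed 3 h at 37C to compounds at 15 concentrations (0.76% DMSO final). Viability by CellTiter-Glo luminescence after 30 min at room temperature.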
# [11] = qHTS RealTime-Glo MT Cell Viability Assay in HepG2 cells - 24 hour (AID 1224867); further: nearly all actives have a fitted effect of over 50% in size
# Outline: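 HepG2 cells were seeded at 600 cells/well together with NanoLuc luciferase and a cell-permeant prosubstrate, preincubated 5 h at 37 C/5% CO2, then pin-dosed with compounds in DMSO. Nonlytic luminescence from viable cells was read at each time point.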
# [12] = qHTS RealTime-Glo MT Cell Viability Assay in HEK293 cells - 32 hour (AID 1224868); further: top concentration of the series differs between compounds; nearly all actives have a fitted effect of over 50% in size
# Outline: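 HEK293 cells were seeded at 600 cells/well together with NanoLuc luciferase and cell-permeant prosubstrate, preincubated 5 h at 37 C/5% CO2, then given compound in DMSO by pintool. Luminescence from viable-cell prosubstrate reduction was read repeatedly over 40 h.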
# [13] = A CellTox Green Cytotoxicity Assay to monitor cytotoxicity in HEK293 cells - 0 hour (AID 1224869); further: nearly all actives have a fitted effect of over 50% in size
# Outline: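 Fluorescence from a DNA-binding dye excluded by viable cells was measured repeatedly in the same HEK293 wells (600 cells/well) during continuous compound exposure at 37 C. Each assay gives one read point: 0, 8, 16, 24, 32 or 40 h.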
# [14] = qHTS RealTime-Glo MT Cell Viability Assay in HepG2 cells - 40 hour (AID 1224870); further: nearly all actives have a fitted effect of over 50% in size
# Outline: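 HepG2 cells (600/well) mixed with RealTime-Glo MT reagent, settled 5 h at 37 C/5% CO2 before compound addition. Nonlytic NanoLuc luminescence from viable-cell prosubstrate reduction read repeatedly during 40 h treatment at 37 C.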
# [15] = qHTS assay to identify small molecule antagonists of the estrogen related receptor signaling pathway with the pleiotropic PPARgamma coactivator (PGC) from Tox21 10K library (AID 1224841; call rule not given here)
# Outline: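 Luminescence (One-Glo, 30 min at room temperature) after 18 h compound treatment at 37 C of PGC/ERR reporter cells plated at 2,000 cells/well and settled 6 h beforehand.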
# [16] = qHTS assay to identify small molecule agonists of the estrogen related receptor signaling pathway with the pleiotropic PPARgamma coactivator (PGC) from Tox21 10K library (AID 1224842); further: nearly all actives have a fitted effect of over 15% in size
# Outline: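 PGC/ERR reporter cell line, 2,000 cells per well, incubated 6 h at 37 C before 23 nL compound in DMSO was added. After 18 h at 37 C, One-Glo luminescence read following 30 min at room temperature.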
# [17] = qHTS assay to identify small molecule antagonists of the estrogen related receptor (ERR) signaling pathway from Tox21 library (AID 1224848); further: nearly all actives have a fitted effect of over 50% in size
# Outline: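 Compounds dissolved in DMSO are pin-transferred onto ERR reporter cells (2,000 per well) that have settled for 6 h at 37 C. Plates then incubate 18 h at 37 C before ONE-Glo luciferase reagent and a luminescence read 30 min later.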
# [18] = qHTS assay to identify small molecule agonists of the estrogen related receptor (ERR) signaling pathway from Tox21 library (AID 1224849; calls by dose curve; further: nearly all actives have a fitted effect of over 15% in size); settings: ERR reporter cell line, ONE-Glo luciferase, 18 h; at 92.4 µM (top of the series) unless noted
# Outline: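 Luminescent agonist read-out (One-Glo, 30-minute room-temperature incubation) following 18-hour compound treatment at 37 C of the ERR cell line, which had been plated 6 hours before dosing.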
# [19] = molecular target: Nuclear receptor subfamily 1 group I member 3 (Homo sapiens) (UniProt Q14994); test: qHTS assay to identify small molecule agonists of the constitutive androstane receptor (CAR) signaling pathway (AID 1224839);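 further: HepG2 cells stably carrying human CAR and a CYP2B6 luciferase reporter; nearly all actives have a fitted effect of over 15% in size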
# Outline: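 HepG2 cells stably co-transfected with hCAR and a CYP2B6-2.2kb luciferase reporter; compounds at 15 concentrations with 0.75 uM PK11195 present. After 24 hr at 37 C, luciferase read by ONE-Glo luminescence.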
# Sequence of Luciferin 4-monooxygenase (Photinus pyralis) (P08659 whole entry, looked up): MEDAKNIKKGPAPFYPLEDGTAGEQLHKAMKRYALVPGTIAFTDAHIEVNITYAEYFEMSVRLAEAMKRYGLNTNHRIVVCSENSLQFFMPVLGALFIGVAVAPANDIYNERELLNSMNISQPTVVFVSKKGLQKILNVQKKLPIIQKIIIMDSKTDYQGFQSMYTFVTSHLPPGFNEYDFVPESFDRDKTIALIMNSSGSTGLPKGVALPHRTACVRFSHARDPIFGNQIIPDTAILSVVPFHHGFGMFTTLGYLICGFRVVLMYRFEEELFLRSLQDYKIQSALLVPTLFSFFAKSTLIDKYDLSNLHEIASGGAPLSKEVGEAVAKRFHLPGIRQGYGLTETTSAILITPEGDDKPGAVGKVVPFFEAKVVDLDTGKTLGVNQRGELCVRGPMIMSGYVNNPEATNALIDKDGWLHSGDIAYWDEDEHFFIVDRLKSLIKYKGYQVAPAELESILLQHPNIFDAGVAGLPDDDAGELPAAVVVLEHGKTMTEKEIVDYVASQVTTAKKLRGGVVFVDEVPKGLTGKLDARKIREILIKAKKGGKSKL
# Sequence of Thyrotropin receptor (Homo sapiens) (P16473 whole entry, looked up): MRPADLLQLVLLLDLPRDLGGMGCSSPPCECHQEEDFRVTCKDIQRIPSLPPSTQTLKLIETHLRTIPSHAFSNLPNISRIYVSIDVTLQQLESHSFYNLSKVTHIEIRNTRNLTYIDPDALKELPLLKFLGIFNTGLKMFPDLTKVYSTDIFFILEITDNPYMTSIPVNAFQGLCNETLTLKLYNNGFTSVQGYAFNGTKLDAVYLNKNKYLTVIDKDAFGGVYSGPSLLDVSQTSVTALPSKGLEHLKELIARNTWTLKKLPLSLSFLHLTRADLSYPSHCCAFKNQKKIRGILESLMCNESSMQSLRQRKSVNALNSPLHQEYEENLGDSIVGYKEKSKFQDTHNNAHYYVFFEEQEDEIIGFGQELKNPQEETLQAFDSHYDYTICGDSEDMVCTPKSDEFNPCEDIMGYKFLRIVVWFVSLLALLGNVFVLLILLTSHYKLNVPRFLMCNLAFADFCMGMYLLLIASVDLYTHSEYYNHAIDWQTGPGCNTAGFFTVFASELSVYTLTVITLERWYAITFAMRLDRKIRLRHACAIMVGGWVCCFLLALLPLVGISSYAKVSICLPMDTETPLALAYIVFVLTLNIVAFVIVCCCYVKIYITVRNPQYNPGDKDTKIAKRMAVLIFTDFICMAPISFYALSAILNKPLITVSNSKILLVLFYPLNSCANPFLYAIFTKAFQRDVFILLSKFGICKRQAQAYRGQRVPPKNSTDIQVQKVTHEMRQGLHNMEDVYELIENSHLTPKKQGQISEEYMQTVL
# Sequence of Nuclear receptor subfamily 1 group I member 3 (Homo sapiens) (Q14994 whole entry, looked up): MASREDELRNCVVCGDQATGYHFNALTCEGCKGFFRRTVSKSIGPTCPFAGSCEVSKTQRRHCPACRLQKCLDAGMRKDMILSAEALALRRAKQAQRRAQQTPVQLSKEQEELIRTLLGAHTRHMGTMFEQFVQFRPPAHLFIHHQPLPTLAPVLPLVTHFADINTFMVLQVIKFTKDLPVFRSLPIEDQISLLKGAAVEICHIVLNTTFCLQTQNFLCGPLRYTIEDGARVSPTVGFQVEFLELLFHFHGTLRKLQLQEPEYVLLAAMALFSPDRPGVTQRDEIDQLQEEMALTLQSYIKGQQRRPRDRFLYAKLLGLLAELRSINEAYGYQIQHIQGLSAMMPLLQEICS
Structure (SMILES),Potency [1],Potency [2],Potency [3],Potency [4],Potency [5],Potency [6],Potency [7],outcome [8],outcome [9],Potency [10],Potency [11],Potency [12],outcome [13],Potency [14],Potency [15],Potency [16],Potency [17],"activity change, positive = activation [18]",Potency [19]
CCOC(=O)c1ncn2c1CN(C)C(=O)c1c(I)cccc1-2,inactive,inactive,inactive,inactive,inactive,inactive,inactive,inactive,inactive,inactive,inactive,inactive,inactive,inactive,,,,,
COC[C@@H](NC(C)=O)C(=O)NCc1ccccc1,inactive,inactive,inactive,inactive,inactive,inactive,inactive,inactive,inactive,inactive,inactive,inactive,inactive,inactive,inactive,inactive,inactive,4.5% [at 42.5 µM],
ClCOCCl,inactive,inactive,inactive,inactive,inactive,inactive,inactive,inactive,inactive,inactive,inactive,inactive,inactive,inactive,,,,,
CN(C)C(=O)Oc1cc(OC(=O)N(C)C)cc(C(O)CNC(C)(C)C)c1 (stereo not drawn),inactive,inactive,inactive,inactive,inactive,inactive,inactive,,,inactive,inactive,inactive,inactive,inactive,inactive,inactive,inactive,0.805% [at 42.5 µM],
COC(=O)[C@@H](N)CCCN/C(N)=N/[N+](=O)[O-],inactive,inactive,inactive,inactive,inactive,inactive,inactive,inactive,,inactive,inactive,inactive,inactive,inactive,,,,,
C=C(Cl)CCl,inactive,inactive,inactive,inactive,inactive,inactive,inactive,inactive,inactive,inactive,inactive,inactive,inactive,inactive,,,,,
CN=CNc1ccc(C)cc1C,inactive,inactive,inactive,inactive,inactive,,inactive,inactive,inactive,inactive,inactive,inactive,inactive,inactive,inactive,inactive,inactive,1.36%,
N[C@@H]1C[C@H]1c1ccccc1,inactive,inactive,inactive,inactive,inactive,inactive,inactive,inactive,,inactive,inactive,inactive,inactive,inactive,,,,,
CCOc1cc(OP(=S)(OC)OC)nc(CC)n1,inactive,inactive,inactive,inactive,inactive,inactive,inactive,inactive,inactive,inactive,inactive,inactive,inactive,inactive,,,,,
Oc1ccc2c3c1O[C@H]1[C@@H](O)C=C[C@H]4[C@@H](C2)NCC[C@@]341,inactive,inactive,inactive,inactive,inactive,inactive,inactive,,,inactive,inactive,inactive,inactive,inactive,,inactive,,-18.1%,
COc1ccc2c(C(=O)c3ccc(Cl)cc3)c(C)n(CC(=O)O)c2c1,inactive,inactive,inactive,inactive,,,inactive,inactive,inactive,inactive,inactive,inactive,inactive,inactive,,,,,inactive
CC(=O)CN(CC(C)=O)N=O,inactive,inactive,inactive,inactive,inactive,inactive,inactive,inactive,inactive,inactive,inactive,inactive,inactive,inactive,inactive,inactive,inactive,-3.56%,
CC(=NC#N)N(C)Cc1ccc(Cl)nc1,inactive,inactive,inactive,inactive,inactive,inactive,inactive,inactive,inactive,inactive,inactive,inactive,inactive,inactive,,,,,
C=CC(=O)OCCN(C)C,inactive,inactive,inactive,inactive,inactive,,inactive,inactive,inactive,inactive,inactive,,inactive,inactive,inactive,inactive,inactive,3.26%,
CC(C)(C)NC[C@H](O)c1ccc(O)cc1Cl,inactive,inactive,inactive,inactive,inactive,8.4 nM (active),inactive,,inactive,inactive,inactive,inactive,inactive,inactive,inactive,inactive,inactive,0.107% [at 42.5 µM],
COc1cccc([C@@]2(O)CCCC[C@@H]2CN(C)C)c1,inactive,inactive,inactive,inactive,inactive,inactive,inactive,inactive,inactive,inactive,inactive,inactive,inactive,inactive,inactive,inactive,inactive,1.87% [at 42.5 µM],
